Results reported in PubChem BioAssay (NCATS).
Values without a mark were called inactive. Activity calls are given as the source filed them. Calls follow the shape of the dose curve; as a rule, active = well fitted inhibition curve with a large enough effect; inconclusive = small, poorly fitted or top-dose-only effect; inactive = no such curve, though single readings can be large or run the other way.

Molecular target: Single-stranded DNA cytosine deaminase (Homo sapiens) (UniProt Q9GZX7)
Assay: Validation qHTS assay for inhibitors of Activation Induced Cytidine Deaminase (AID): AID signal (AID 1347429)
Conditions: Recombinant AID, FRET ssDNA deamination with UDG, fluorescence; series mostly up to 115 µM; activity change, negative = inhibition: at the top concentration
Procedure, shortened: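 FRET deamination assay: 1 uM AID (4/3x stock) with UDG, compound up to 114 uM, then 250 nM DJC20/DJC23 substrate (4x stock) for 4 hr at room temperature. NaOH added, 30 min; fluorescence read 540/590 nm.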
% is scaled to controls: 0 for no effect and ±100 for the full control effect; potency is read from the fitted curve at half-maximal effect.

Sequence of Single-stranded DNA cytosine deaminase (Homo sapiens) (Q9GZX7 whole entry, looked up): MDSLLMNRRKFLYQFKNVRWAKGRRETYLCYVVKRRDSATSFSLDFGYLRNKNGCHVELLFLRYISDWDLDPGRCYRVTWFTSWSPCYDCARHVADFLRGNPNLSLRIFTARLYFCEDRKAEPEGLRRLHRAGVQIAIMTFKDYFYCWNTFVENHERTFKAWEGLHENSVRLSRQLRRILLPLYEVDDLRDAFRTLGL

| Compound | activity change, negative = inhibition [%] | Potency |
| --- | --- | --- |
| Cc1sc2ccccc2c1CC1=NCCN1 | 22.1 |  |
| COc1ccc2[nH]c3c(c2c1)CCNC3 | 40.8 |  |
| C[C@H](N)CN1CCc2ccc(Br)cc21 | 38.8 |  |
| NC(=O)c1ccc(OCC(O)CN2CC=C(c3ccc(F)cc3)CC2)cc1 (centres undefined) | 75.5 |  |
| CCCn1c(=O)c2[nH]c(C3CCCC3)nc2n(CCCOC(=O)c2ccc(S(=O)(=O)F)cc2)c1=O | 28.8 |  |
| CCCN(CCC)C1Cc2cc(OC)c(OC)cc2C1 | 39.6 |  |
| CN1CCC(c2c[nH]c3ccc(O)cc23)CC1 | 70.6 |  |
| CCCN1CC[C@@H]2c3cc(O)ccc3CC[C@@H]21 | 46.1 |  |
| C[N+](C)(C)CCOC(=O)CBr | 13 |  |
| c1ccc2c(N3CCNCC3)cccc2c1 | -5.39 |  |
| CCS(=O)(=O)Nc1cccc(C(=C2CCCCC2)c2cnc[nH]2)c1 | 17 |  |
| C[C@H](N)Cc1cccc(C(F)(F)F)c1 | 16.6 |  |
| CO[C@H]1CC=C2CCN3CCC4=C(CC(=O)OC4)[C@]23C1 | 24.3 |  |
| CC(N)Cc1c[nH]c2ccc(OCc3cccs3)cc12 (centres undefined) | 24.2 |  |
| NCC(O)c1cc(O)c(O)cc1F (centres undefined) | 27.7 |  |
| CCCN(CCC)C1CCc2cccc(O)c2C1 (centres undefined) | 19.7 |  |
| N=C(N)c1ccc(CS(=O)(=O)F)cc1 | 24.5 |  |
| CC(=O)c1c(O)c(C)c(O)c(Cc2c(O)c3c(c(C(=O)/C=C/c4ccccc4)c2O)OC(C)(C)C=C3)c1O |  | 31.6 µM (active) |
| CC(C)(O)[C@@H]1C2OC(=O)[C@@H]1[C@]1(O)C[C@H]3O[C@]34C(=O)O[C@H]2[C@]14C (tested in a mixture with another compound) | 23.6 |  |
